# Screening data (PubChem BioAssay)
# Mtb UGM inh: blocks M. tuberculosis UGM enzyme | P9WIQ1 | purified UGM, fluorescence polarization probe displacement | inhibition, % at 10 µM | hit rate 0.06% among 320,000 | AID 504406; in the data active means inhibition above about 10%, passing the limit was not always enough
# GDH-TPI inh: counter-screen for M. tuberculosis FBA inhibitors: GDH-TPI coupled enzymes | GDH-TPI coupled enzyme counterscreen, NADH absorbance | AID 588335 | inhibition, % at 4.8 µM | hit rate 1.2% among 360,000; in the data active means inhibition above about 30%;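 further: 0% = DMSO wells and 100% = wells lacking the enzyme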
# Mtb bLac sens: beta-lactam sensitization of Mtb H37Rv; M. tuberculosis H37Rv growth with meropenem, percent inhibition; inhibition, % at 25 µM; hit rate 0.27% among 330,000; AID 434955; call rule not given here;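 further: growth measured after seven days incubation then overnight dye step; 0% = bacteria only wells and 100% = bacteria with antibiotic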
# RecA intein inh: Mtb RecA intein splicing inhibition; cell-free RecA intein splicing, fluorescence; inhibition, % (test concentration not listed); hit rate 0.75% among 290,000; in the data active means inhibition above about 30%;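 further: 0% = vehicle wells and 100% = reference inhibitor control wells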
# Target sequence (P9WHJ3 whole entry, looked up): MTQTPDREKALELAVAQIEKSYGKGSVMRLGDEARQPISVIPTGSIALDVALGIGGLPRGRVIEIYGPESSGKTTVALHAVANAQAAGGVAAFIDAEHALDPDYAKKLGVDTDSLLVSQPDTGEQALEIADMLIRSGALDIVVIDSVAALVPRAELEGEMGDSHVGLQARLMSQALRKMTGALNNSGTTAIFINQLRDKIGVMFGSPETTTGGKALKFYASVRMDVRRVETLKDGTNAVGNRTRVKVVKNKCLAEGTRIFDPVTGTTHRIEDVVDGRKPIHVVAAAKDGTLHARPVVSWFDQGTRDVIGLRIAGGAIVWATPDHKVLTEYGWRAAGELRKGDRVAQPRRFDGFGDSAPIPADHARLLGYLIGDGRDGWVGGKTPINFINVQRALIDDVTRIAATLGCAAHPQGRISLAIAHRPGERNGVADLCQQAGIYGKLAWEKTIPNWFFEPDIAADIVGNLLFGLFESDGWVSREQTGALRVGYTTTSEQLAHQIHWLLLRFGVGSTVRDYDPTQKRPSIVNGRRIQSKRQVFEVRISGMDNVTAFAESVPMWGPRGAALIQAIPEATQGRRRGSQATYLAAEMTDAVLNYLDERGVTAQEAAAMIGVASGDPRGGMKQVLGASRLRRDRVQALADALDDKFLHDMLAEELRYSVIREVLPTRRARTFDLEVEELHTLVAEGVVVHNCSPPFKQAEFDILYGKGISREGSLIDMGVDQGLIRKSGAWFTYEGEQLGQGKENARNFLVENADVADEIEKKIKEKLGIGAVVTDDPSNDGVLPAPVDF
# Rv3671c inh: Rv3671c (M. tuberculosis) protease inhibition. inhibition, % at 5.96 µM. hit rate 0.048% among 320,000; in the data active means inhibition above about 38%;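 further: extracellular domain of Rv3671c used as enzyme; 0% = enzyme with DMSO and 100% = no enzyme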
# Mtb FBA inh: inhibits M. tuberculosis FBA enzyme | hit rate 2.3% among 360,000 | P9WQA3 | inhibition, % at 1 µM | purified M. tuberculosis FBA, fluorescence read-out | AID 588726; in the data active means inhibition above about 27%;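 further: 0% = vehicle and 100% = reference inhibitor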
# An asterisk follows results filed as active; ? = inconclusive; / = no result shown; + = active, no number. Shown are actives, neighbours in structure and some others; about 4% of the full set was active somewhere.
SMILES,Mtb UGM inh,GDH-TPI inh,Mtb bLac sens,RecA intein inh,Rv3671c inh,Mtb FBA inh
Cc1cc(C)c2c(n1)nn1c(NCCOCCO)cc(C)nc21,1,1,1,-143,-10,+
Cc1coc2c(C)c3oc(=O)c(CCC(=O)N4CCC(C(=O)NCCCC(=O)O)(c5ccccc5)CC4)c(C)c3cc12,0,12,?,-6,-7,23
CC(C)c1ccc(NC(=O)C2Cc3c(-c4ccc5c(c4)OCO5)ccnc3O2)cc1 (stereo unspecified),/,9,/,/,/,20
CN(C)/C=C1\N=C(c2cccs2)OC1=O,-1,49*,5,1,-11,-1
Cc1csc(NC(=O)C2CC(=O)N(c3ccc(C)c(C)c3)C2)n1 (stereo unspecified),1,5,82,2,3,4
CCCCNc1c(-c2ccc(-c3cccc(Cl)c3)cc2)nc2ccccn12,3,10,99,-35,9,23
CCC(=O)N1N=C(c2ccc(NS(C)(=O)=O)cc2)CC1c1ccc(C)cc1 (stereo unspecified),-2,17,1,-1,3,+
COCCCNC(=O)c1ccc2c3c(onc13)-c1ccccc1C2=O,1,2,-6,37*,-78,-1
COc1ccc(C(=O)NNC(=S)NC(=O)c2cc(-c3ccccc3)nc3ccccc23)cc1,2,33*,51,1,6,2
CC(C)[C@H](NC(=O)c1ccc(Cl)cc1)C(=O)OCC(=O)N1CCN(c2ccccc2)CC1,0,9,92,/,5,3
O=C(c1ccccc1)N1N=C(c2ccc(F)cc2)CC1c1ccc(F)cc1 (stereo unspecified),/,11,/,/,/,0
O=C(CCN1CCN(c2ccccc2)CC1)N/N=C/c1ccc([N+](=O)[O-])o1,-1,38*,98,-3,-4,-1
Nc1nc(-c2ccco2)nn1C(=O)c1ccccc1,2,10,-9,15,13,-1
O=c1c2ccccc2nc(COc2ccccc2)n1/N=C/c1ccc(O)c(O)c1,1,34*,1,3,-6,4
COc1cc(C2C(C#N)=C(N)OC3=C2C(=O)CCC3)ccc1OC(=O)N1CCOCC1 (stereo unspecified),3,-2,0,0,1,-2
CCOC(=O)c1ccc(-c2ccc(/C=N/NC(=O)Cc3nnc(N)s3)o2)cc1,3,40*,0,/,-6,21
COc1ccc(OC)c(/C=N/N(CCC#N)C2=NS(=O)(=O)c3ccccc32)c1,1,-5,1,-26,9,0
Cc1cc(=O)oc2c(C)c(OC(C)C(=O)NCCN3CCOCC3)ccc12 (stereo unspecified),1,5,2,-2,5,13
Cc1ccnc(N/C=C(/NC(=O)c2ccccc2)C(=O)N/N=C\c2ccc(Cl)cc2)n1,-1,91*,-6,0,-10,-5
COc1ccc(C(=O)N2CCN(c3nc4cc(C)cc(C)c4cc3C#N)CC2)cc1,/,-1,/,/,/,11
C[C@H](NC(=O)OC(C)(C)C)C(=O)N/N=C/c1cccc2nccnc12,2,13,-2,-1,5,8
CCOC(=O)N/N=C\C=C\c1ccc2c(c1)OCO2,1,37*,-3,-3,-5,3
CCN(C(=O)CN1C(=O)S/C(=C\c2ccc(Cl)cc2)C1=O)C1CCS(=O)(=O)C1 (stereo unspecified),2,34*,7,-1,-4,0
COc1ccc(N/C=C2\CCOC2=O)cc1,-1,56*,-5,-2,-1,-3
Cc1cc(C)cc(NC(=O)C2CCN(C(=O)c3cccs3)CC2)c1,-1,4,-5,/,-3,1
SMILES,Mtb UGM inh,GDH-TPI inh,Mtb bLac sens,RecA intein inh,Rv3671c inh,Mtb FBA inh
CCCc1cc(C(=O)Nc2cc(OC)ccc2OC)cs1,-3,10,-12,8,5,2
Cc1cccc(OCCC(=O)NNC(=O)c2ccoc2C)c1,-3,1,8,/,17,5
Nc1cc2c(cc1Br)-c1ccc(F)cc1C2O (stereo unspecified),/,-3,/,/,/,-1
CCC(=O)Nc1nnc(S(=O)(=O)N2c3ccccc3CC2C)s1 (stereo unspecified),-2,0,0,-3,8,4
N#C/C(=C\c1ccc(O)c(O)c1)C(=O)c1ccc(O)c(O)c1,1,46*,9,/,2,-7
O=C(N[C@@H](Cc1ccccc1)C(=O)N1CCN(S(=O)(=O)c2ccccc2F)CC1)c1ccco1,0,-1,-6,/,0,1
Nc1ccc(-c2nc3c(Cl)c(N)ccc3[nH]2)cc1,1,38*,?,-2,-5,+
Cc1ccc(N2CCN(S(=O)(=O)N3CCOCC3)CC2)cc1C,3,1,0,-6,9,0
CCOC(=O)c1nn(-c2ccc(C)cc2)c(=O)c2c(N)scc12,3,-3,-1,35*,-21,-2
Cn1nc(C2CC2)cc1NC(=O)C1(C)CCN1C(=O)c1ccccc1CCc1ccccc1 (stereo unspecified),/,8,/,/,/,-1
O=c1oc2cc(O)ccc2c2c1CCCC2,5,7,51,-17,1,+
Cn1c(=O)n(C)c2cc(/C=N/N=C3/NC(=O)C(CC(=O)O)S3)ccc21 (stereo unspecified),1,38*,3,-3,-10,-1
CC(=O)N1CCN(c2nc(-c3ccco3)c3c(c2C#N)CC(C)(C)SC3)CC1,-3,5,26,-10,9,2
Cc1ccc2oc(C(=O)Nc3nnc(C)s3)c(C)c2c1,3,14,2,-1,5,-1
COC(=O)N1C2CCCCC2=NN(c2ccccc2)N1C(=O)OC (stereo unspecified),/,/,/,/,/,0
COc1ccc(C2C(C#N)=C(N)Oc3c2c(C)nn3-c2ccccc2)cc1Cn1nc(C)c([N+](=O)[O-])c1C (stereo unspecified),2,20,0,54*,10,0
Cc1cc(NS(=O)(=O)c2ccc(NC(=O)c3ccco3)cc2)nc(C)n1,5,6,-4,-1,-5,-1
COc1ccc2cc(C3=CCCCC3)ncc2c1,-1,8,/,/,9,27*
COc1ccc(/C=N/Nc2cc(C)nc(N)n2)cc1,0,35*,9,-7,11,-1
COc1c2ccoc2nc2c(OC)c(OCC(O)C(C)(C)O)ccc12 (stereo unspecified),-2,13,-4,/,7,146*
COc1ccc(/C=N/Nc2cc(C)nc(N3CCOCC3)n2)cc1,-4,33*,5,-1,2,0
CCOC(=O)C1=C(COC(=O)/C=C/c2cc(OC)c(OC)c(OC)c2)NC(=O)NC1C (stereo unspecified),-1,3,-11,3,-4,10
Cc1ccc(-c2csc(N/N=C/c3ccco3)n2)cc1,1,17,93,3,6,-2
